From PubChem
TexasRed fluor = counter-screen for TRb-SRC2 inhibitors: fluorescence interference. TRb/SRC2 Texas Red total fluorescence interference. Potency, µM (highest dose often 106 µM), for the others: at the top dose fluorescence change, negative = quenching. 280,000 compounds, 0.29% hits. AID 1479; active = well fitted curve in either direction with a large enough effect; inconclusive = small, poorly fitted or top-dose-only effect; note: % is set by controls: 0 for no effect and ±100 for the full control effect
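Human TRβ ligand-binding domain (0.6 uM) and Texas Red SRC2 peptide (20 nM) in Tris buffer with 1 uM T3 and 5% DMSO were incubated with pinned compound for 5 hr at ambient temperature. Total fluorescence was computed as S + 2P (555/632 nm).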
RECQ1 inh-1 = inhibitors of human RECQ1 DNA helicase; P46063; RECQ1 DNA unwinding, red fluorescence kinetic read; Potency, µM (top dose mostly 57.3 µM), inactives show at the highest dose activity, negative = inhibition, hits mostly inhibitors; 240,000 compounds, 0.54% hits; AID 2549;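 note: plate controls were vehicle for no effect and no enzyme for full effect; nearly all actives have a fitted effect of over 30% in size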
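50 nM RECQ1T1 preincubated 15 min with compound in Tris pH 8.0 buffer with MgCl2, DTT, Tween-20 and 2.5 ug/ml poly(dI-dC); started with 200 nM TAMRA/BHQ-2 forked duplex and 2 mM ATP. Unwinding read as fluorescence (525/598 nm), two reads 2 h apart.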
BLM inh = blocks DNA unwinding by human BLM helicase | 350,000 compounds, 0.2% hits | recombinant BLM DNA unwinding, fluorescence dequenching | P54132 | Potency, µM (titrated, usually from 56.1 µM), for inactives: at the top dose activity change, negative = inhibition, hits mostly inhibitors;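 note: plate controls were vehicle for no effect and no enzyme for full effect; nearly all actives have a fitted effect of over 35% in size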
TRb-SRC2 inh = inhibitors of human thyroid hormone receptor beta-SRC2 interaction. P10828. TRbeta-SRC2 peptide binding, fluorescence polarization; receptor liganded with 1 µM T3. Potency, µM (highest dose often 106 µM), for inactives: at the highest dose activity change, negative = inhibition, hits mostly inhibitors. 280,000 compounds, 0.065% hits;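 note: plate controls were bound peptide for no effect and peptide without receptor for full effect; nearly all actives have a fitted effect of over 50% in size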
Target sequence (P10828 whole entry, looked up): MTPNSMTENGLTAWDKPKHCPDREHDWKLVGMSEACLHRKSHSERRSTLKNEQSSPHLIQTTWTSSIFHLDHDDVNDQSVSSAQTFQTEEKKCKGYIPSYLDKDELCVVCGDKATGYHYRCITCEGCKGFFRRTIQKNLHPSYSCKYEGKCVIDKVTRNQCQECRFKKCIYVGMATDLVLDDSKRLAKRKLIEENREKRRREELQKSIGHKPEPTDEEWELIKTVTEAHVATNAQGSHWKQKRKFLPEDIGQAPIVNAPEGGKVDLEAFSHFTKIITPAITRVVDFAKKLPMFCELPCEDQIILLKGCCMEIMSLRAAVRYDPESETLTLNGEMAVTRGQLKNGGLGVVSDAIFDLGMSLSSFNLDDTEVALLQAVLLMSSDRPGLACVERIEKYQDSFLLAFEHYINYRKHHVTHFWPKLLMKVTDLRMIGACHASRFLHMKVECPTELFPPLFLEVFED
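Human TRb ligand-binding domain (0.6 uM) is mixed with 20 nM Texas Red SRC2 peptide and 1 uM T3; after compound addition and 5 hr at ambient temperature, polarization is measured and normalized to unbound and bound controls.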
ERG-DNA inh = inhibitors of human ERG Ets domain-DNA interaction; fluorescence polarization, His-ERG Ets domain / labelled DNA; Potency, µM (doses to about 76.9 µM), inactives show at the highest dose FP activity, negative = inhibition, usual class: inhibitors; 370,000 compounds, 0.028% hits; active = well fitted inhibition curve with a large enough effect in the polarisation, with a control signal flat; inconclusive = small, poorly fitted or top-dose-only effect, or effect the other way, or a change in a side signal; inactive = no such curve, though single readings can be large or run the other way; the % refers to the polarisation;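 note: polarization taken with two DNA probes labelled with fluorescein and Texas red; % of control where 0% means no effect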
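His-tagged ERG Ets domain (1 uM in the protein solution; 300mM KCl, 50mM Tris-HCl, 1mM EDTA, 1mM DTT, pH 7.5) received compound, then a probe mix of 5 nM fluorescein-DNA and 100nM Texas-615-DNA. Fluorescence polarization was read for both dyes.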
RGS12 GoLoco inh = blocks human Gai1 binding to RGS12 GoLoco peptide, red readout. 230,000 compounds, 0.44% hits. P63096. AID 880. Potency, µM (series often up to 61.6 µM), for the others: top-dose activity, negative = inhibition, hits mostly inhibitors. Gai1:RGS12 GoLoco peptide FP, rhodamine, 10 min; active = well fitted inhibition curve with a large enough effect, not every such curve was filed as active; inactive = no such curve, though single readings can be large or run the other way; note: % is set by controls: 0 for no effect and ±100 for the full control effect; nearly all actives have a fitted effect of over 30% in size
Target sequence (P63096 whole entry, looked up): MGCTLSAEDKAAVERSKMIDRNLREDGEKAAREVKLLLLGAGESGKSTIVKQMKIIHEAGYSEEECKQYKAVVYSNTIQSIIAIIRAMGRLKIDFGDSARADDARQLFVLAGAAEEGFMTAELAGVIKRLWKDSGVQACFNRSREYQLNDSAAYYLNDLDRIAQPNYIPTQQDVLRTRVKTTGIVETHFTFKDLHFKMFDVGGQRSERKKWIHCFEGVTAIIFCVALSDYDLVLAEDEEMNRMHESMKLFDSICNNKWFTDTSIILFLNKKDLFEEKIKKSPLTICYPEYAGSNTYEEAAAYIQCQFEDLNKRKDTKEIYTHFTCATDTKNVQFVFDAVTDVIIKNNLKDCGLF
RECQ1 inh conf = confirmation of human RECQ1 helicase inhibitors; 610 compounds, 28% hits; shares compounds with RECQ1 inh-1; RECQ1 helicase DNA unwinding, fluorescence; Potency, µM (top dose mostly 229 µM), for inactives: at the highest dose activity change, negative = inhibition, most hits filed as inhibitors; note: % is set by controls: 0 for no effect and ±100 for the full control effect; nearly all actives have a fitted effect of over 45% in size
RECQ1 ADP FP = ADP displacement flagged in RECQ1 inhibitor counter-screen. Potency, µM (doses to about 228 µM), without a hit: top-dose activity change, negative = inhibition, actives largely listed as inhibitors. ADP fluorescence polarization displacement counterscreen. 530 compounds, 27% hits. shares compounds with RECQ1 inh-1; note: % is set by controls: 0 for no effect and ±100 for the full control effect; nearly all actives have a fitted effect of over 45% in size
RECQ1 inh-2 = blocks human RECQ1 DNA unwinding. Potency, µM (doses to about 119 µM), without a hit: at the top dose activity, negative = inhibition, most hits filed as inhibitors. shares compounds with RECQ1 inh-1. 1,100 compounds, 15% hits. AID 504841. recombinant RECQ1 DNA unwinding, red fluorescence; note: % is set by controls: 0 for no effect and ±100 for the full control effect; nearly all actives have a fitted effect of over 50% in size
An asterisk follows results filed as active; i = inactive; ? = inconclusive; . = no result shown; [ ] = remark or other dose. An excerpt weighted towards active compounds, which were near 0.71% of everything screened. Unless noted, calls come from the whole dose curve; as a rule, active = well fitted curve in the direction sought with a large enough effect; inconclusive = small, poorly fitted or top-dose-only effect, or another doubt; inactive = no such curve, though single readings can be large; an effect the other way counts as inactive or inconclusive. Potency is the fitted concentration of half-maximal effect.

SMILES	TexasRed fluor	RECQ1 inh-1	BLM inh	TRb-SRC2 inh	ERG-DNA inh	RGS12 GoLoco inh	RECQ1 inh-2	others
CN=C1CC(C)(C)CC(=O)/C1=C(/O)CCCN1C(=O)c2ccccc2C1=O	0.6%	-4.4%	0.0%	-0.8%	-6.1%	3.4%	.
CCc1nn(-c2ccccc2)c2nc(-c3ccc(O)cc3)c3cc(OC)c(OC)cc3c12	4.8%	.	-6.5%	-3.9%	4.5%	.	.
COC(=O)c1c(Cl)nn(C)c1S(=O)(=O)NC(=O)Nc1nc(OC)cc(OC)n1	-2.9%[201 µM]	.	.	0.2%[201 µM]	.	.	.
CCNC(=O)COC(=O)c1cc(-c2ccco2)nc2ccccc12	-12.7%	28.2µM*	?	6.8%	-6.6%	-1.4%	?
Cc1cc(/C=C/c2ccc3cc(N(C)C)ccc3[n+]2C)c(C)n1-c1ccccc1	39.8µM*[fluorescent]	25.1µM*	-23.2%	?	.	-11.0%	.	RECQ1 inh conf=271.1%;RECQ1 ADP FP=39.8µM*
O=C(O)c1ccccc1-c1c2ccc(=O)cc-2oc2cc(O)ccc12	14.8%	31.6µM*	31.6µM*	-23.1%	.	0.398µM*	79.4µM*	RECQ1 inh conf=112µM*;RECQ1 ADP FP=0.501µM*
NC(=O)c1ccc(-n2nnnc2SCC(=O)c2ccc(O)c(O)c2)cc1	50.1µM*[quencher]	8.91µM*	-21.6%	?	-3.8%	13.1%	?
C=C(C)C(=O)OCC[N+](C)(C)C	-1.5%[201 µM]	.	.	0.4%[201 µM]	.	.	.
O=c1nc(/C=C/c2cccn2-c2ccc([N+](=O)[O-])cc2)cc(C(F)(F)F)[nH]1	-7.6%	35.5µM*	-27.5%	3.4%	3.4%	21.9%	?
CCN(C(=O)Cn1c(=O)n(-c2ccccc2)c(=O)c2ccc(C(=O)NCc3ccc4c(c3)OCO4)cc21)c1cccc(C)c1	-0.1%	.	-6.9%	2.1%	-1.7%	.	.
Cc1nonc1C(=O)N/N=C/c1ccc(O)c(O)c1	5.1%	0.6%	-1.3%	7.8%	-1.9%	-28.9%	.
O=C(O)CN=C1CC(c2ccccc2)CC(=O)/C1=C(/O)CCCN1C(=O)c2ccccc2C1=O (configuration not stated)	-0.5%	i	1.3%	-4.1%	0.5%	2.0%	.	RECQ1 inh conf=?;RECQ1 ADP FP=6.2%
COc1cccc2c1C(=O)c1c(O)c3c(c(O)c1C2=O)C[C@@](O)(C(=O)CO)C[C@@H]3O[C@H]1C[C@H](N)[C@@H](O)[C@H](C)O1	.	.	.	.	i	.	.
COc1ccc(-c2nnc3n2N=C(c2c(OC)cccc2OC)CS3)c(OC)c1	-0.9%	16.1%	-2.9%	0.9%	.	.	.
O=C(O)CNC(=O)[C@H]1NC(C(F)(F)F)(C(F)(F)F)OC1(C(F)(F)F)C(F)(F)F	.	.	.	.	.	-0.6%[14.2 µM]	.
O=C(O)c1c2c(nc3ccc(S(=O)(=O)N4CCC(C(=O)N5CCCCC5)CC4)cc13)CCCC2	1.4%	?	-5.6%	-2.7%	0.8%	15.6%	8.3%
COc1ccc(CCNc2ncnc3c2[nH]c2cc(OC)c(OC)cc23)cc1OC	-9.3%	14.1µM*	-13.7%	12.1%	?	13.2%	?	RECQ1 inh conf=?;RECQ1 ADP FP=-23.5%[91.9 µM]
O=C1OC(c2ccc(F)cc2)=C/C1=C\c1ccc([N+](=O)[O-])o1	-9.1%	22.4µM*	-23.4%	-3.4%	.	45.6%	.	RECQ1 inh conf=-4.9%[114 µM]
Cc1c(NC(=O)COC(=O)c2cc(-c3cccc4ccccc34)nc3ccccc23)c(=O)n(-c2ccccc2)n1C	8.9%	?	-2.3%	?	-2.9%	10.0%	?
C=C[C@@H]1CN2CC[C@@H]1C[C@H]2[C@H](O)c1ccnc2ccc(OC)cc12	.	-3.7%	.	-3.8%	.	4.1%	.
COC(=O)c1ccccc1NC(=O)CCS(=O)(=O)c1nc(-c2ccc3c(c2)OCO3)cc(C(F)(F)F)n1	-3.4%	.	0.5%	6.1%	-2.1%	.	.
CCOC(=O)C1CCc2sc(N)c(C#N)c21 (configuration not stated)	-12.6%	25.1µM*	-6.1%	-11.2%	.	-9.3%	.	RECQ1 inh conf=11.5%[114 µM];RECQ1 ADP FP=-1.3%[91.9 µM]
Nc1nn2cc(-c3ccc(Br)cc3)nc2c2ccccc12	-3.8%	?	-13.1%	16.7%	-8.0%	5.7%	?
C=C1c2cccc(O)c2C(O)=C2C(=O)[C@@]3(O)C(O)=C(C(N)=O)C(=O)[C@@H](N(C)C)[C@@H]3[C@@H](O)[C@H]12	?	?	-5.4%[21.4 µM]	2.7%[53 µM]	.	23.1%[21.6 µM]	.	RECQ1 inh conf=?;RECQ1 ADP FP=14.1µM*
Cc1ccc(NC(=O)c2sc3nc4c(cc3c2N)CN(Cc2ccccc2)CC4)cc1	-1.2%	.	-1.8%	5.6%	-1.9%	.	.
SMILES	TexasRed fluor	RECQ1 inh-1	BLM inh	TRb-SRC2 inh	ERG-DNA inh	RGS12 GoLoco inh	RECQ1 inh-2	others
Clc1ccc(C2=NCCN2)cc1	-1.0%	?	1.8%	-0.3%	16.5%	-3.4%	2.1%
CC(=O)c1ccc2c(c1)C1C=CCC1C(C(=O)O)N2 (configuration not stated)	2.2%	i	-8.2%	-0.8%	17.6%	-32.0%	.
CCc1cccc(C)c1NC(=O)CN1C(=O)c2c(c3ccccc3n2C)C1c1ccc(OC)cc1 (configuration not stated)	-0.3%	.	-10.4%	-1.9%	1.7%	.	.
C[C@@]12CC[C@@H]3[C@H](CCC4=CC(=O)CC[C@]43C)[C@@H]1CC[C@@H]2C(=O)COS(=O)(=O)c1ccc(Br)cc1	.	.	.	.	.	38.7%[14.2 µM]	.
CCCCC(C)/C=C(C)/C=C(\C)C(=O)NC1=CC(O)(/C=C/C=C/C=C/C(=O)NC2=C(O)CCC2=O)C2OC2C1=O (configuration not stated)	-17.9%	?	?	-13.3%	.	.	.
N#Cc1ccc(NC(=O)Cn2c3[n+](c4ccc(C(F)(F)F)cc42)CCCCC3)cc1	-1.8%	i	-0.9%	3.6%	1.4%	3.7%	.
CCc1c2c(nc3ccc(OC)cc13)OC(C)C2 (configuration not stated)	-1.7%	-0.7%	-78.9%	-0.6%	.	1.8%	.
COc1ccccc1/C=C/C=c1\sc2nc(=O)c(Cc3ccccc3)nn2c1=O	-16.7%	?	?	11.0%	-4.6%	87.7%	?
Cc1nc(/N=C(\N)NC(=O)N2c3ccccc3Sc3ccccc32)nc2ccccc12	2.5%	-5.9%	6.0%	4.8%	8.8%	17.5%	.	RECQ1 inh conf=3.2%;RECQ1 ADP FP=-4.5%
COc1ccc(NC(=O)c2ccc(OCc3c(C)noc3C)c(OC)c2)cn1	-1.7%	-3.6%	-0.5%	-1.7%	10.3%	12.3%	.	RECQ1 inh conf=-14.0%;RECQ1 ADP FP=112µM*
CC(NC(=O)Nc1ccc(O)cc1)(C(F)(F)F)C(F)(F)F	2.6%	?	-23.7%	35.5µM*	-6.0%	-10.7%	15.0%
C=CCOc1ccc(C2OC34CCCCC3C(C#N)(C#N)C2(C#N)C(=N)O4)cc1 (configuration not stated)	1.9%	-7.1%	-1.4%	2.9%	?	-72.9%	.
CCOC(=O)c1cc2c(ccn2C)n1Cc1ccccc1C	0.6%	28.2µM*	-9.0%	-0.1%	.	3.8%	?
